Measured values reported in PubChem BioAssay.
Active and inactive are the calls of the source. Unless noted, how the calls were made is not given here.

How the values were obtained:
[1] = test system: XIP peptide (Xip251-270) binding; experiment: XIP fragment 251-270 binding compounds – biochemical, small-molecule microarray, fluorescence 635/667 nm, 0.1 µg/mL protein, primary screen (AID 1182); conditions: fluorescent protein binding, 635 nm, higher = more signal, called active from +8 up or from −8 down
XIP peptide (Xip251-270) = experiment: compounds binding XIP fragment 251-270 – biochemical, small-molecule microarray, fluorescence 635/667 nm, 0.5 µg/mL protein, primary screen (AID 1183); conditions: fluorescence 635 nm, higher = more signal
[2] = blood-stage malaria parasite viability loss – strain 3D7, DAPI fluorescence, 100 nL, primary screen (AID 1184);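 further: parasites grown inside human red blood cells in medium with human serum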; conditions: P. falciparum 3D7 growth, 3 d, higher = more signal
[3] = target: Homeobox protein Hox-A13 (Mus musculus) (UniProt Q62424); experiment: disruptors of Hoxa13 oligonucleotide interaction – biochemical, fluorescence polarization, labeled oligonucleotide, primary screen (AID 1185); conditions: Hoxa13:DNA binding, 15 min, higher = more signal, called active from +8 up or from −8 down
[4] = blockers of DNA damage checkpoint Chk1 activation – imaging, HeLa, hydroxyurea, phospho-Chk1 antibody, percent positive cells, primary screen (AID 1186); conditions: hydroxyurea-induced phospho-Chk1 immunofluorescence imaging, higher = more signal
[5] = blockers of DNA damage checkpoint Chk1 activation – imaging, HeLa, hydroxyurea, phospho-Chk1 nuclear intensity, primary screen (AID 1187); conditions: hydroxyurea-induced phospho-Chk1 immunofluorescence imaging, higher = more signal

Chain of Homeobox protein Hox-A13 (Mus musculus) (Q62424 whole entry, looked up): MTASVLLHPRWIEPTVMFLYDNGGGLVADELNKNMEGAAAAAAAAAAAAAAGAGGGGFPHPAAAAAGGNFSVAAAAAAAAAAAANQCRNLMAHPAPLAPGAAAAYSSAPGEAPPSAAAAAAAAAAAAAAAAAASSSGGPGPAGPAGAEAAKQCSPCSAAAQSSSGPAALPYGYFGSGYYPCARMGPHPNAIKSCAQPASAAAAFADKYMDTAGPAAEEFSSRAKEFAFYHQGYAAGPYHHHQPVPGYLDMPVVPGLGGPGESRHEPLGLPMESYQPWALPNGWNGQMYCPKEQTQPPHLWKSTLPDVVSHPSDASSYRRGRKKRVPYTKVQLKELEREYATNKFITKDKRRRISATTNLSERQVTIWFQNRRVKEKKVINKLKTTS

SMILES | composite z-score [1] | composite z-score (XIP peptide (Xip251-270)) | z-score [2] | z-score [3] | z-score [4] | z-score [5]
COC(=O)c1c(CC[C@@H](CO)NC(=O)N[C@H](Cn2cc(-c3cncn3C)nn2)C(C)C)oc(C(C)=O)c1C(=O)OC | 1.88 (inactive) | -0.0139 | -2.19 | 3.03 (inactive) | -0.139 (inactive) | 0.233 (inactive)
O=C1C2C=CC(C(O)C#Cc3ccccc3)N(Nc3ccccc3)C2C(=O)N1c1ccccc1 (stereo not drawn) | -0.115 (inactive) | 0.176 | 0.801 | -4.05 (inactive) | -0.0484 (inactive) | -0.217 (inactive)
O=C(NCc1ccccc1)[C@@]1(CCS(=O)(=O)c2ccccc2)COC(c2ccc(OCCCO)cc2)=N1 | 1.13 (inactive) | 0.881 | -2.26 | -4.72 (inactive) | -0.712 (inactive) | -0.464 (inactive)
O=C1O[C@@H](c2ccccc2)[C@@H](c2ccccc2)N2[C@@H](c3ccc(O)cc3)[C@]3(C(=O)Nc4ccc(C#CC5(O)CCCCCC5)cc43)[C@@H](C(=O)Nc3nc4ccccc4s3)[C@H]12 | 1.8 (inactive) | 0.756 | -0.697 | -0.586 (inactive) | -0.44 (inactive) | -0.169 (inactive)
O=C1OCC=C[C@H]2OC34C=CCN(Cc5ccccc5)C(=O)[C@H]3N(CCO)C(=O)[C@@H]4[C@@H]12 (stereo partly drawn) | -0.132 (inactive) | 0.666 | 0.438 | -4.18 (inactive) | 0.373 (inactive) | 0.252 (inactive)
CC(C)[Si](OCC[C@H]1O[C@]2(C(=O)N(Cc3ccccc3)c3ccccc32)[C@@H](C)[C@@H]1[Si](C)(C)O)(C(C)C)C(C)C | -0.177 (inactive) | 0.457 | -1.94 | -0.292 (inactive) | -0.558 (inactive) | -0.322 (inactive)
COCCOC(=O)N1C(=O)[C@@]2(c3cc(C#CCC(C(=O)OC)C(=O)OC)ccc31)[C@H](c1ccccc1OCCO)N1[C@H](c3ccccc3)[C@H](c3ccccc3)OC(=O)[C@H]1[C@@H]2C(=O)N1CCCCCCC1 | 0.856 (inactive) | 0.597 | -1.97 | 2.94 (inactive) | -0.304 (inactive) | -0.309 (inactive)
COCCOC(=O)N1C(=O)[C@@]2(c3cc(C#CCCO)ccc31)[C@H](c1ccc(OCCO)cc1)N1[C@H](c3ccccc3)[C@H](c3ccccc3)OC(=O)[C@H]1[C@@H]2C(=O)NC[C@H](O)c1ccccc1 | 0.405 (inactive) | 0.765 | -2.1 | -1.24 (inactive) | -0.234 (inactive) | -0.341 (inactive)
O=C1c2ccccc2[C@](Cc2ccccc2I)(C(=O)O)[C@H](c2ccc(CO)cc2)N1C1CCCCC1 | 1.87 (inactive) | 0.734 | -1.49 | -2.96 (inactive) | -0.225 (inactive) | -0.395 (inactive)
CO[C@H]1O[C@H](CO)[C@@H](OC(=O)Nc2ccccc2)[C@H](OC(=O)Nc2ccc3c(c2)OCO3)[C@@H]1OC(=O)Nc1ccc2c(c1)OCO2 | 2.23 (inactive) | 0.863 | -1.9 | -9.6 (active) | 0.149 (inactive) | 0.121 (inactive)
[N-]=[N+]=Nc1ccccc1C[C@@]1(C(=O)N2CCOCC2)N=C(c2ccc(OCCCO)cc2)O[C@@H]1c1ccccc1N=[N+]=[N-] | 0.49 (inactive) | 0.348 | -2.28 | -5.16 (inactive) | -1.03 (inactive) | -1.06 (inactive)
COCCOC(=O)N1C(=O)[C@@]2(c3cc(C#CC4=CCCCC4)ccc31)[C@H](C(=O)NC[C@H](O)c1ccccc1)[C@H]1C(=O)O[C@H](c3ccccc3)[C@H](c3ccccc3)N1[C@@H]2c1ccccc1OCCO | 0.51 (inactive) | 0.681 | -2.02 | 1.22 (inactive) | 0.443 (inactive) | 0.384 (inactive)
C=CCC(OC(C)=O)[C@@H]1[C@@H](N(Cc2cccc3ccccc23)C(=O)c2ccc(C)cc2)c2cc(OCCCO)ccc2N1C(=O)c1ccc(-c2ccccc2)cc1 (stereo partly drawn) | -0.115 (inactive) | 0.481 | -1.93 | -0.128 (inactive) | -0.35 (inactive) | -0.844 (inactive)
CC[C@H]1C2=C3C(CC[C@H]4C(OC)OC[C@](C)([C@@H]34)N(C(=O)OC(C)(C)C)C2)C(CO)C1CO (stereo partly drawn) | 0.442 (inactive) | 0.701 | -0.62 | -4.74 (inactive) | -1.37 (inactive) | -1.18 (inactive)
C=C(COC)C(=O)CC[C@H](OC(=O)c1ccccc1-c1ccccc1C(=O)O)c1cccc(OCCO)c1 | 0.437 (inactive) | 0.569 | -0.034 | -4.76 (inactive) | 0.369 (inactive) | 0.258 (inactive)
COc1ccc(-c2cc3c(c(-c4ccccc4)n2)[Si](C(C)C)(C(C)C)O[C@H]3c2ccccc2)cn1 | 0.64 (inactive) | 0.559 | -2.91 | -2.23 (inactive) | -0.317 (inactive) | -0.344 (inactive)
N#Cc1ccc(NN2C(C(O)CCc3ccccc3)C=CC3C(=O)N(c4ccccc4)C(=O)C32)cc1 (stereo not drawn) | 1.15 (inactive) | -0.279 | 0.484 | -4.3 (inactive) | -0.13 (inactive) | -0.424 (inactive)
COCCOC(=O)N1C(=O)[C@@]2(c3cc(C#CCC(C(=O)OC)C(=O)OC)ccc31)[C@H](C(=O)N1CCN(c3ncccn3)CC1)[C@H]1C(=O)O[C@H](c3ccccc3)[C@H](c3ccccc3)N1[C@@H]2c1ccc(O)cc1 | 1.36 (inactive) | 0.843 | -2.08 | -0.323 (inactive) | -0.447 (inactive) | -0.685 (inactive)
COC(=O)[C@@]1(Cc2ccccc2)[C@H]2c3cc(C(=O)N4CCCC4)n(CCN4CNCC4=O)c3C[C@H]2CN1C(=O)c1ccccc1 | 1.12 (inactive) | -0.127 | -1.12 | -5.22 (inactive) | 0.421 (inactive) | 0.912 (inactive)
CCCC=C(CCC)[C@@H](NS(=O)(=O)c1ccc(C(F)(F)F)cc1)c1ccc(-c2ccccc2)cc1 | 0.14 (inactive) | 0.0936 | -0.334 | -1.61 (inactive) | -0.208 (inactive) | -0.144 (inactive)
C=CCC(OC(C)=O)[C@@H]1[C@@H](N(Cc2cccc3ccccc23)C(=O)Cc2ccc(F)cc2)c2cc(OCCCO)ccc2N1C(=O)Cc1ccc2ccccc2c1 (stereo partly drawn) | -0.741 (inactive) | 0.57 | -1.17 | -0.474 (inactive) | -0.579 (inactive) | -0.516 (inactive)
C=CCN(C(=O)C1N(c2ccc(CCO)cc2)C(=O)C2C(C(=O)O)C3C=CC21O3)C(C)(C)C (stereo not drawn) | 0.865 (inactive) | -1.52 | -1.71 | 0.729 (inactive) | 0.0293 (inactive) | -0.112 (inactive)
C=C[C@H](OC)[C@@H](OC(=O)Nc1ccc(SC)cc1)c1ccc(OC)c(O)c1 | 0.241 (inactive) | 0.0001 | -0.549 | -2.82 (inactive) | -0.439 (inactive) | 0.136 (inactive)
